# Among all 320,000 compounds or so, about 2,100 (0.66%) were called active.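 The calls were made as follows: active = inhibition above the mean inhibition of all tested compounds plus 3 SD, set per campaign (cut at about 40% in these data); inactive = the rest.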 For the sample, actives were picked, then their nearest neighbours and some compounds at random.
# Target: Induced myeloid leukemia cell differentiation protein Mcl-1 (Homo sapiens) (UniProt Q07820)
# Assay: inhibitors of MCL1 binding to BIM-BH3, primary screen, biochemical, fluorescence polarization (AID 2057);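 also: 0% = DMSO wells and 100% = unlabeled Bim-BH3 peptide control; higher means more loss of mP so more displacement of Bim peptide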
# Conditions: GST-MCL1 / FITC-Bim-BH3 fluorescence polarization; at 10.9 µM; active compounds read high
# Sequence of Induced myeloid leukemia cell differentiation protein Mcl-1 (Homo sapiens) (Q07820 whole entry, looked up): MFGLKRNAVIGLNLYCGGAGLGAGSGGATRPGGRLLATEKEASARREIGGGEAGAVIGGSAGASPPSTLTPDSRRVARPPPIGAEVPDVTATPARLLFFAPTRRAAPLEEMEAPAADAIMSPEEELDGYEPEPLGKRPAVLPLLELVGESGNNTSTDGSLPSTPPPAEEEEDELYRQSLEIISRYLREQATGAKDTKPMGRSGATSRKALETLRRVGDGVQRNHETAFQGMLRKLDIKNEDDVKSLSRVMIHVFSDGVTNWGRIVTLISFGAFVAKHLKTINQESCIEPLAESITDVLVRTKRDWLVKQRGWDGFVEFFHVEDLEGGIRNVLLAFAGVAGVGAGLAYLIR
row,SMILES,inhibition
1,Cc1ccc(OCC(=O)Nc2ccccc2Sc2ccc(Cl)cc2)c([N+](=O)[O-])n1,3.45% (inactive)
2,Cc1ccc(NC(=S)NC(=O)c2ccc(-c3ccccc3)cc2)cc1,4.74% (inactive)
3,Cc1coc2c(O)cc3c(c12)OC1(N2CCCCC2)C(=O)NCCCC31 (stereo not drawn),48.6% (active)
4,CN1c2ccc(C=O)c3c(C=O)ccc(c23)N(C)C1(C)C,167% (active)
5,CC1CC(=O)N(CC(=O)Nc2cccc(Cl)c2)c2ccccc2S1(=O)=O (stereo not drawn),-4.67% (inactive)
6,CCn1c(SCc2cc(=O)n3ccsc3n2)nc2ccccc21,8.95% (inactive)
7,O=C(OCC1OC(Oc2ccc(O)cc2)C(O)C(O)C1O)c1ccccc1 (stereo not drawn),-1.58% (inactive)
8,CCOc1ccc(C2C3=C(CCCC3=O)N(CC(=O)O)C3=C2C(=O)CCC3)cc1,17.6% (inactive)
9,CCOC(=O)c1ccc(NC(=O)Cn2cnc3cc(C)c(C)cc32)cc1,5.35% (inactive)
10,O=C(C1=C(O)C(=O)N(Cc2ccccc2)C1c1ccco1)c1ccco1 (stereo not drawn),4.91% (inactive)
11,COc1ccc(S(=O)(=O)N2CCCCC2)cc1NC(=O)c1cc([N+](=O)[O-])ccc1N1CCOCC1,3.68% (inactive)
12,CC(=O)N1CCC(C(=O)OCc2ccc(Cl)cc2)(c2ccccc2)CC1,7.68% (inactive)
13,CCCCCCn1c(CN2CCCC(C)C2)nc2c1c(=O)n(C)c(=O)n2C (stereo not drawn),4.79% (inactive)
14,CCCC1=Nc2cc(C(=O)NCc3ccco3)ccc2Sc2ccccc21,-1.97% (inactive)
15,CCNC(=O)CC1C(=O)N(c2ccc(OC)cc2)C(=S)N1CCc1ccncc1 (stereo not drawn),-3.91% (inactive)
16,CN(c1ccc(OCC(=O)O)cc1)S(=O)(=O)c1ccc2ccccc2c1,15.4% (inactive)
17,Cc1ccc(C(=O)O)cc1-c1ccc(/C=C2\SC(=O)N(CC(=O)Nc3ccc4c(c3)OCO4)C2=O)o1,56.2% (active)
18,CC[C@@H](C)[C@H](NC(=O)CCc1c(C)c2cc3c4c(oc3c(C)c2oc1=O)CCCC4)C(=O)O,8.32% (inactive)
19,CSc1ncccc1C(=O)OCc1ccc(Br)cc1,4.52% (inactive)
20,Cc1cccn2c(=O)c3cc(C(=O)NCCN4CCOCC4)c(=N)n(Cc4cccnc4)c3nc12,46.7% (active)
21,CCOC(=O)c1ccccc1CN1C(=O)c2ccccc2S1(=O)=O,3.41% (inactive)
22,COC(=O)CCCC1=CC2=CC(=O)C(C)(OC(=O)c3cccs3)C(=O)C2=CN1CC1CC1 (stereo not drawn),17.1% (inactive)
23,O=C(CNC(=O)c1ccc(F)cc1)c1ccccc1,-5.56% (inactive)
24,O=C(O)c1ccc(S(=O)(=O)N2CCOCC2)o1,-0.62% (inactive)

row,SMILES,inhibition
1,COCCn1c(SCC(=O)Nc2nc(C)cs2)nnc1C(C)C,-2.37% (inactive)
2,Cc1ccc(C(=O)NC(=S)Nc2ccc(N3CCOCC3)cc2)cc1,46.3% (active)
3,O=C(OCC1O[C@@H](OC(=O)c2cc(O)c(O)c(O)c2)[C@@H](OC(=O)c2cc(O)c(O)c(O)c2)[C@@H](OC(=O)c2cc(O)c(O)c(O)c2)[C@@H]1OC(=O)c1cc(O)c(O)c(O)c1)c1cc(O)c(O)c(O)c1 (stereo partly drawn),74.8% (active)
4,CC(C)c1ccc2oc(=O)cc(CN3CCN(Cc4ccccc4)CC3)c2c1,-0.09% (inactive)
5,COc1ccccc1N1CCN(S(=O)(=O)CCNC(=O)c2ccc(OC(C)C)cc2)CC1,-5.21% (inactive)
6,CCOc1ncccc1C(=O)N(C)CC(=O)Nc1ccc(F)cc1,-10.5% (inactive)
7,CCOc1ccc(NC(=O)COc2ccc(C(=O)NC3CCCc4ccccc43)cc2OC)cc1 (stereo not drawn),-23.3% (inactive)
8,CN(C)c1ccc(Nc2c3c4c(cccc4n(C)c2=O)C(=O)c2ccccc2-3)cc1,55.2% (active)
9,O=C(CNC(=O)c1ccccc1F)c1ccc(Br)cc1,-5.03% (inactive)
10,Cc1ccc(C(=O)NC(=S)Nc2ccccc2C)cc1,4.14% (inactive)
11,CC(C)(C)c1ccc(/C=C2\Oc3c(ccc(O)c3CN3CCN(CCO)CC3)C2=O)cc1,49.7% (active)
12,COc1ccc2[nH]c(C)c(CCN(Cc3cccs3)C(=S)Nc3ccccc3OC)c2c1,65.3% (active)
13,O=c1[nH]n2c(-c3ccccc3)nc(O)c2c2ccccc12,-5.68% (inactive)
14,Cc1cccc(C)c1Nc1c(-c2ccccc2O)nc2ncccn12,0.37% (inactive)
15,Cc1c(Nc2cc(N3CCCC(C)C3)c3nonc3c2[N+](=O)[O-])c(=O)n(-c2ccccc2)n1C (stereo not drawn),-0.42% (inactive)
16,O=C1CCN(C(=O)Nc2ccccc2)N1,-0.78% (inactive)
17,O=C(CNC(=O)C1COc2ccccc2O1)N/N=C/c1cc(Br)c(O)c(Br)c1 (stereo not drawn),10.8% (inactive)
18,CCN(CC)C(=O)Oc1ccc(Br)cc1C(=O)Nc1ccc(F)c(Cl)c1,1.92% (inactive)
19,CCCn1c(O)c(CN2CCCC(C)C2)c(C)c(C#N)c1=O (stereo not drawn),57.2% (active)
20,CCCOc1ccc(Cl)cc1Nc1nc(NCCO)nc(N2CCCC2)n1,3.82% (inactive)
21,C[N+](C)(CCCCCC[N+](C)(C)CCCN1C(=O)c2cccc3cccc(c23)C1=O)CCCN1C(=O)c2cccc3cccc(c23)C1=O,-10.5% (inactive)
22,Cc1cc(C)c[n+](-c2nc3ccccc3nc2[N-]S(=O)(=O)c2cccs2)c1,3.38% (inactive)
23,CSc1c(SCc2ccccc2)cnn(Cc2ccccc2)c1=O,181% (active)
24,COc1ccc(OC)c(C(C)NC(=S)Nc2ccc(S(=O)(=O)Nc3ncccn3)cc2)c1 (stereo not drawn),5.87% (inactive)

row,SMILES,inhibition
1,COc1ccc(-c2ccc(OC(=O)NC3CCS(=O)(=O)C3)cc2)cc1 (stereo not drawn),5.93% (inactive)
2,CCOC(=O)N1CCN(Cc2nnc(-c3ccccc3Cl)o2)CC1,2.02% (inactive)
3,CN(CCOc1ccccc1)C(=O)c1cc(-c2ccco2)nc2ccccc12,46% (active)
4,COc1ccc(C2/C=C\CN(S(=O)(=O)c3cccs3)CC(=O)N2Cc2ccc(F)cc2)cc1 (stereo not drawn),3.81% (inactive)
5,CCOc1ccc(NC(=O)CN(C)C(=O)Cn2c(=O)cnc3ccccc32)cc1OCC,3.26% (inactive)
6,Cc1cc(O)c(Sc2ccccc2)c(=O)o1,2.06% (inactive)
7,CN(CC(=O)NC1CCN(Cc2ccccc2)CC1)S(=O)(=O)c1ccc(Cl)s1,3.17% (inactive)
8,CCCC(C(=O)OCCN(CC)CC)(c1ccccc1)c1ccccc1,-3.08% (inactive)
9,Cc1nc2cc(S(=O)(=O)C(F)(F)F)ccc2s1,-1.41% (inactive)
10,Cc1nc2cc(NC(=O)NCc3ccccc3)ccc2o1,-6.46% (inactive)
11,Cc1nn(-c2ccc([N+](=O)[O-])cc2)c(N)c1-c1ccccc1,-34.6% (inactive)
12,CCOC(=O)c1c(N)sc(C(C)=O)c1C,12.2% (inactive)
13,Nc1ccc(C(=O)OCC(=O)NC2CCCc3ccccc32)cc1[N+](=O)[O-] (stereo not drawn),-14.1% (inactive)
14,COc1ccc(-c2nc(CS(=O)CC(=O)NCc3ccccc3)c(C)o2)cc1OC (stereo not drawn),9.71% (inactive)
15,COC(=O)CCCC1=CC2=CC(=O)C(C)(OC(=O)c3cccs3)C(=O)C2=CN1CC(C)C (stereo not drawn),14.8% (inactive)
16,CN1C(=O)/C(=C\c2cc(Br)cs2)c2ccccc21,-0.58% (inactive)
17,COc1cc(SC)ccc1C(=O)Nc1cc(C)ccn1,0.12% (inactive)
18,Cc1cccn2c(=O)c3cc(C#N)c(=NC(=O)c4cccnc4)n(CC4CCCO4)c3nc12 (stereo not drawn),44.1% (active)
19,CCOc1ccc(NC(=O)CCCCCN2C(=O)[C@@H]3Cc4ccccc4CN3C2=O)cc1,6.32% (inactive)
20,O=C1c2ccccc2C(=O)c2c1cccc2N1CCN(C/C=C/c2ccccc2)CC1,13.8% (inactive)
21,CC(C)c1csc(CN2CCC(CO)(Cc3ccccc3)CC2)n1,8.03% (inactive)
22,Cn1cnnc1SCc1nnc(-c2ccccc2Br)o1,5.99% (inactive)
23,C=CCOc1cccc(C2C(C(=O)c3ccc(C)o3)=C(O)C(=O)N2CCCn2ccnc2)c1 (stereo not drawn),-4.11% (inactive)
24,CCN1CCN(CC(=O)c2cc(OC)c(OC)c(OC)c2)CC1,0.87% (inactive)

row,SMILES,inhibition
1,O=C(NCCCCc1ccccc1)C1CC(c2ccc([N+](=O)[O-])cc2)=NO1 (stereo not drawn),12.6% (inactive)
2,C#CCNC(=O)[C@H](Cc1ccc(C(=O)c2ccccc2)cc1)NC(=O)OC(C)(C)C,-1.48% (inactive)
3,CCCC[C@@H]1CN=C(N)N1CCc1cc(C(F)(F)F)cc(C(F)(F)F)c1,10.6% (inactive)
4,CC(C)CCN1CCN(Cc2cn[nH]c2C2CCCCC2)CC1CCO (stereo not drawn),-6.25% (inactive)
5,COc1ccccc1NC(=O)COC(=O)Cc1ccc(S(=O)(=O)N2CCCCC2)s1,-0.05% (inactive)
6,O=C1c2ccccc2C(=O)c2c1cccc2N1CCN(CCO)CC1,60.6% (active)
7,CC1(C)Cc2c(C#N)c(SCc3nc4ccccc4[nH]3)nc(N3CCOCC3)c2CO1,3.45% (inactive)
8,CC1(OC(=O)C2CCCC2)C(=O)C=C2C=C(c3ccc(C#N)cc3)OC=C2C1=O (stereo not drawn),26.9% (inactive)
9,CC/C(C)=N/Nc1nc2sc3c(c2c(=O)[nH]1)CC(C)(C)OC3,85% (active)
10,Cc1ccsc1C(=O)NCCc1ccco1,7.13% (inactive)
11,O=C(Nc1nccs1)c1cc(S(=O)(=O)N2CCOCC2)c(Cl)cc1Cl,5.02% (inactive)
12,Cn1c(-c2ccc(C(F)(F)F)cc2)cc2onc(-c3ccccc3)c2c1=O,4.36% (inactive)
13,COc1ccc2oc(=O)c(C(=O)NCc3ccccn3)cc2c1,0.27% (inactive)
14,O=C(CSc1ncccn1)N1CCCC1,9.67% (inactive)
15,CCOC(=O)c1oc2c(CN3CCN(CCO)CC3)c(O)c(CC)cc2c(=O)c1-c1nc2ccccc2s1,-0.61% (inactive)
16,Cc1ccc(C(O)P(=O)(OC(C)C)c2ccc(N(C)C)cc2)cc1 (stereo not drawn),-0.54% (inactive)
17,C=CCNc1nnc(C)c2ccccc12,-0.12% (inactive)
18,COc1cccc(Nc2ncccc2C(=O)O)c1,1.4% (inactive)
19,Cc1cc(C)n2nc(C(=O)Oc3ccc4c(c3)OCO4)nc2n1,3.36% (inactive)
20,NS(=O)(=O)c1cccc(NC(=O)CC23CC4CC(CC(Br)(C4)C2)C3)c1,-1.18% (inactive)
21,COCCN(CCOC)c1nc(N)c2c(N)nc3c(c2c1C#N)CC(=O)N3Cc1ccc(Cl)cc1,56.7% (active)
